# High-throughput results deposited in PubChem by National Center for Advancing Translational Sciences (NCATS).
# Pf growth 48h = Primary qHTS for delayed death inhibitors of the malarial parasite plastid, 48 hour incubation; P. falciparum luciferase growth in erythrocytes, 48 h; Potency, µM (titrated, usually from 28.7 µM), for inactives: top-dose activity change, negative = inhibition, hits mostly inhibitors; hit rate 5.9% among 310,000; AID 504832, 2011; further: on the % scale 0 is the no-effect control and ±100 the full control effect
#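 Parasite viability was followed by luminescence of a genomically integrated firefly luciferase. Cultures held 0.1% parasitemia at 2% hematocrit (final), incubated under 5% CO2 at 37 C.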
# SARS PLP yeast = qHTS of Yeast-based Assay for SARS-CoV PLP. Potency, µM (doses to about 32.9 µM), inactives show top-dose activity, positive = growth rescue, actives largely listed as activators. S. cerevisiae expressing SARS-CoV PLpro, growth rescue. hit rate 0.19% among 330,000; calls by dose curve; further: 0% is about no effect; nearly all actives have a fitted effect of over 55% in size
# Pf growth 96h = Primary qHTS for delayed death inhibitors of the malarial parasite plastid, 96 hour incubation; P. falciparum luciferase reporter growth, 96 h; Potency, µM (doses to about 28.7 µM), for inactives: top-dose activity change, negative = inhibition, actives largely listed as inhibitors; hit rate 6.9% among 320,000; AID 504834, 2011; further: on the % scale 0 is the no-effect control and ±100 the full control effect
#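 96 h incubation, 37 C, 5% CO2, of luciferase-reporter P. falciparum-infected RBCs (2% hematocrit, 0.05% parasitemia final) with test compounds; endpoint luminescence.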
# AMA1-RON2 inh = qHTS for Inhibitors of AMA1-RON; Towards Development of Antimalarial Drug Lead: Primary Screen. AID 720542, 2013. Plasmodium falciparum AMA1 (3D7) - RON2 peptide interaction. AlphaScreen AMA1-biotinylated RON2 peptide binding. Potency, µM (top dose mostly 58.2 µM), for inactives: at the highest dose activity change, negative = inhibition, hits mostly inhibitors. hit rate 0.2% among 360,000;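 further: 0% = vehicle wells and -100% = peptide control; nearly all actives have a fitted effect of over 45% in size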
#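 AMA1 (3D7) with his tag at 25 nM final met compounds first, then biotinylated RON2 peptide at 25 nM; detection used donor plus acceptor beads, 10 µg/mL apiece, read by AlphaScreen after 30 min at room temperature.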
# NS1 inh = qHTS Assay for Inhibitors of Influenza NS1 Protein Function; Potency, µM (series often up to 46.1 µM), for inactives: top-dose activity, positive = more growth; hit rate 0.4% among 270,000; AID 2326, 2010; calls by dose curve; further: actives are rising curves; nearly all actives have a fitted effect of over 50% in size
#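 A cell-based growth assay was used: compounds that relieve NS1-induced slow growth of budding yeast raise OD600. Assay medium was yeast nitrogen base with ammonium sulphate and -URA supplement, pH 6.0, with 2% galactose.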
# HCV inhibitor = qHTS Assay for Inhibitors of Hepatitis C Virus (HCV); Huh7.5.1 HCVcc-Cre infection, luciferase reporter, 44 h; hit rate 3.4% among 340,000; Potency, µM (series often up to 41.8 µM), for inactives: top-dose activity change, negative = inhibition, most hits filed as inhibitors; further: on the % scale 0 is the no-effect control and ±100 the full control effect
#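 Compounds are dispensed onto cells plated 4 h earlier at 1,000 per well, with HCVcc-Cre virus (about 0.5 moi) added next. Following 44 h of culture, luminescent signal is measured for 15 sec after 15 min with substrate at room temperature.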
# * hit, by the source's call; ? = inconclusive; . = no result shown; [ ] = dose if it differs, or a comment. Shown are actives, neighbours in structure and some others; about 12% of the full set was active somewhere. Unless noted, the call rests on the fitted dose curve; in most records, active means well fitted curve in the direction sought with a large enough effect; inconclusive means small, poorly fitted or top-dose-only effect, or another doubt; inactive means no such curve, though single readings can be large; an effect the other way counts as inactive or inconclusive. Potency means the concentration at half of the fitted maximal effect.
SMILES,Pf growth 48h,SARS PLP yeast,Pf growth 96h,AMA1-RON2 inh,NS1 inh,HCV inhibitor
Cc1cc(C)nc(CCNC(=O)CC2C(=O)NCCN2Cc2ccccc2)n1 (configuration not stated),31.4%,0.0%,21.5%,8.6%,?,13.6%
Cc1ccc(S(=O)(=O)NCC2CCC(C(=O)N3CCN(C)CC3)CC2)cc1 (configuration not stated),12.3%,?,?,3.1%,2.0%,?
CNC(=S)N1C2CCCC1CC(NC(=O)c1ccc(F)cc1)C2 (configuration not stated),-28.9%,-4.6%,?,-5.8%,12.5%,9.0%
Oc1ccc(Cl)cc1Sc1cc(Cl)ccc1O,?,.,13.5µM*,-15.5%,-42.0%,?
CCC(C)(c1nnnn1-c1c(C)cccc1C)N(N=O)c1ccccc1Cl (configuration not stated),?,-11.3%,?,-17.3%,-8.4%,?
CCc1ccccc1NC(=O)c1cc(S(=O)(=O)N2CCc3ccccc32)cn1C,5.9%,-2.5%,35.4%,-8.3%,15.6%,4.9%
COc1ccccc1CNC(=O)c1cccc(S(=O)(=O)N2CCN(c3ccc(F)cc3)CC2)c1,10.4µM*,-12.2%,?,-6.7%,.,11.2µM*
CCOC(=O)/C(=N/Nc1ccc(OC)cc1)N1CCCc2ccccc21,?,-2.3%,?,22.4µM*,-51.6%,-3.2%
Cc1ccc(CNC(=O)c2ccc(CS(=O)(=O)c3ccccc3)o2)cc1,7.6%,-0.5%,4.65µM*,13.9%,-6.3%,-27.9%
CSc1ccc(CNC2CN3CCC2CC3)cc1 (configuration not stated),3.0%,2.2%,1.65µM*,-3.4%,?,-14.9%
CCCCn1c(N)c(N(Cc2ccccc2)C(=O)COc2ccccc2F)c(=O)[nH]c1=O,-2.1%,-1.7%,-1.1%,9.5%,.,7.1%
Cn1c(C(=O)N2CCN(c3ccccc3)CC2)cc2cc(Cl)ccc21,-3.5%,0.5%,?,-13.3%,-18.8%,10.6%
Cc1ccc(S(=O)(=O)Cn2nnnc2CN(Cc2ccco2)CC2CCCO2)cc1 (configuration not stated),?,1.9%,4.15µM*,0.0%,-3.5%,11.7%
CN(c1ccccc1)C1CCCCC1NS(=O)(=O)c1ccc(Cl)cc1 (configuration not stated),6.57µM*,-84.8%,?,-11.3%,-35.6%,?
NS(=O)(=O)c1cccc(NC(=O)COC(=O)Cc2n[nH]c(=O)c3ccccc23)c1,-12.9%,1.8%,?,1.0%,.,4.7%
O=C(CCN1CCOCC1)N1CCCC(Nc2cccc(F)c2)C1 (configuration not stated),-1.7%,0.5%,?,0.0%,23.7%,7.0%
COc1ccccc1CCC(=O)Nc1cc(S(=O)(=O)N2CCCCC2)ccc1N1CCN(C)CC1,11.7µM*,5.4%,?,-2.9%,.,14.0%
Cc1ccc(OCC(=O)Nc2cc(S(=O)(=O)N3CCOCC3)ccc2N2CCCC2)cc1,?,0.3%,?,-23.2%,.,?
O=C(c1ccc([N+](=O)[O-])cc1)N1CCOCC1,.,.,.,15.4%,.,21.4%
CC(=O)Nc1sc2c(c1C(c1ccccc1Cl)N1CCN(CCO)CC1)CCCC2 (configuration not stated),?,0.3%,?,-12.5%,0.5%,11.2µM*
O=C(CSc1ncnc2sc3c(c12)CCCC3)c1ccco1,39.3%,0.3%,-10.9%,-1.4%,-14.1%,?
COc1ccc(CC(=O)Nc2nc(C)cs2)cc1S(=O)(=O)N1CCOCC1,?,1.7%,23.4%,3.4%,.,3.9%
Cc1cc(N2CCN(C)CC2)nc2ccc(NC(=O)CCC(=O)NCCc3ccc(Cl)cc3)cc12,11.7µM*,0.0%,10.8%,6.6%,0.2%,5.1%
CCOC(=O)c1cnc(SCc2ccccc2)nc1N,146.9%,-2.3%,.,3.7%,-12.8%,?
CC1CCC(NC(=O)c2cc(S(=O)(=O)N3CCCCC3)ccc2N2CCOCC2)CC1 (configuration not stated),9.28µM*,-1.1%,?,-1.2%,.,-27.5%
SMILES,Pf growth 48h,SARS PLP yeast,Pf growth 96h,AMA1-RON2 inh,NS1 inh,HCV inhibitor
COc1cccc(C2=CC(=O)C[C@H](c3ccc4c(c3)OCO4)C2)c1OC,28.4%,-4.8%,?,-28.1%,.,10µM*
Cn1nnnc1Sc1ncnc2scc(-c3ccccc3Cl)c12,11.7µM*,3.0%,1.65µM*,.,.,.
O=C(NNC(=O)c1ccncc1)NC1CCCCC1,50.1%,-0.8%,-2.9%,21.7%,4.3%,1.0%
CN1CCCC(CC2Oc3ccccc3Sc3ccccc32)C1 (configuration not stated),13.1µM*,-10.9%,?,-9.4%,-14.8%,11.2µM*
CCOC(=O)NCCc1c(C)nc2c(c(C)nn2C(C)(C)C)c1C,.,2.0%,0.165µM*,-6.1%,-57.3%,?
CCc1cc(-c2[nH]ncc2-c2nc3ccccc3n2C)c(O)cc1O,-18.2%,0.1%,-24.9%,94.6%,4.1%,-21.9%
COC(=O)[C@H](CCSC)NC(=O)Cn1cnc2c(NCc3ccccc3)ncnc21,.,24.6%,.,0.0%,.,34.8%
O=C(CN1CCN(c2ccccc2)CC1)NC(=O)NCc1ccco1,-5.8%,-3.6%,-5.3%,-8.2%,19.4%,-16.9%
CN(CC(=O)Nc1cccc(F)c1)C(=O)CSc1ccccc1F,?,-7.3%,17.0%,-15.6%,1.7%,-0.6%
COc1cccc(C(=O)c2c(-c3ccccc3)ncc3cc(OC)c(OC)cc23)c1,.,-24.8%,.,-15.1%,.,?
O=C(COc1ccc(Cl)cc1)OCCNC12CC3CC(CC(C3)C1)C2,-10.7%,.,-23.9%,.,.,.
O=C(CCc1ccccc1)Nc1ccc2ccccc2n1,114.1%,-1.4%,?,-6.5%,-34.3%,?
CCOC(=O)C1=C(C)NC2=C(C(=O)CCC2)C1c1coc2ccccc2c1=O (configuration not stated),.,-14.4%,11.7µM*,1.0%,?,-7.2%
CCCCCCC(O)(c1ccc(OC)cc1)C(CN1CCOCC1)c1ccccc1 (configuration not stated),1.85µM*,-7.5%,10.4µM*,9.6%,2.0%,?
O=C(N[C@@H]1CCC(=O)N(CC[C@H](Oc2ccccc2)c2ccccc2)CC1)OCc1ccccc1,0.415µM*,-6.1%,10.4µM*,1.9%,14.9%,-26.5%
Nc1nc(-c2ccccn2)nc(N)c1Cc1c(F)cccc1Cl,11.7µM*,?,?,?,.,5.01µM*
COc1ccc(N2CCN(C(=O)CCc3nnc4ccc(N5CCCC5)nn34)CC2)cc1,?,-0.8%,11.7µM*,-6.0%,16.4%,13.3%
